KDM5B inhibitor: blocks human KDM5B histone demethylase activity | Q9UGL1 | KDM5B demethylase, FDH-coupled NADH fluorescence (FDH is formaldehyde dehydrogenase) | Potency, µM (highest dose often 57.7 µM), hits mostly inhibitors | 2.6% of 220,000 active; active = well fitted inhibition curve with a large enough effect; also: nearly all actives have a fitted effect of over 70% in size
Target sequence (Q9UGL1 whole entry, looked up): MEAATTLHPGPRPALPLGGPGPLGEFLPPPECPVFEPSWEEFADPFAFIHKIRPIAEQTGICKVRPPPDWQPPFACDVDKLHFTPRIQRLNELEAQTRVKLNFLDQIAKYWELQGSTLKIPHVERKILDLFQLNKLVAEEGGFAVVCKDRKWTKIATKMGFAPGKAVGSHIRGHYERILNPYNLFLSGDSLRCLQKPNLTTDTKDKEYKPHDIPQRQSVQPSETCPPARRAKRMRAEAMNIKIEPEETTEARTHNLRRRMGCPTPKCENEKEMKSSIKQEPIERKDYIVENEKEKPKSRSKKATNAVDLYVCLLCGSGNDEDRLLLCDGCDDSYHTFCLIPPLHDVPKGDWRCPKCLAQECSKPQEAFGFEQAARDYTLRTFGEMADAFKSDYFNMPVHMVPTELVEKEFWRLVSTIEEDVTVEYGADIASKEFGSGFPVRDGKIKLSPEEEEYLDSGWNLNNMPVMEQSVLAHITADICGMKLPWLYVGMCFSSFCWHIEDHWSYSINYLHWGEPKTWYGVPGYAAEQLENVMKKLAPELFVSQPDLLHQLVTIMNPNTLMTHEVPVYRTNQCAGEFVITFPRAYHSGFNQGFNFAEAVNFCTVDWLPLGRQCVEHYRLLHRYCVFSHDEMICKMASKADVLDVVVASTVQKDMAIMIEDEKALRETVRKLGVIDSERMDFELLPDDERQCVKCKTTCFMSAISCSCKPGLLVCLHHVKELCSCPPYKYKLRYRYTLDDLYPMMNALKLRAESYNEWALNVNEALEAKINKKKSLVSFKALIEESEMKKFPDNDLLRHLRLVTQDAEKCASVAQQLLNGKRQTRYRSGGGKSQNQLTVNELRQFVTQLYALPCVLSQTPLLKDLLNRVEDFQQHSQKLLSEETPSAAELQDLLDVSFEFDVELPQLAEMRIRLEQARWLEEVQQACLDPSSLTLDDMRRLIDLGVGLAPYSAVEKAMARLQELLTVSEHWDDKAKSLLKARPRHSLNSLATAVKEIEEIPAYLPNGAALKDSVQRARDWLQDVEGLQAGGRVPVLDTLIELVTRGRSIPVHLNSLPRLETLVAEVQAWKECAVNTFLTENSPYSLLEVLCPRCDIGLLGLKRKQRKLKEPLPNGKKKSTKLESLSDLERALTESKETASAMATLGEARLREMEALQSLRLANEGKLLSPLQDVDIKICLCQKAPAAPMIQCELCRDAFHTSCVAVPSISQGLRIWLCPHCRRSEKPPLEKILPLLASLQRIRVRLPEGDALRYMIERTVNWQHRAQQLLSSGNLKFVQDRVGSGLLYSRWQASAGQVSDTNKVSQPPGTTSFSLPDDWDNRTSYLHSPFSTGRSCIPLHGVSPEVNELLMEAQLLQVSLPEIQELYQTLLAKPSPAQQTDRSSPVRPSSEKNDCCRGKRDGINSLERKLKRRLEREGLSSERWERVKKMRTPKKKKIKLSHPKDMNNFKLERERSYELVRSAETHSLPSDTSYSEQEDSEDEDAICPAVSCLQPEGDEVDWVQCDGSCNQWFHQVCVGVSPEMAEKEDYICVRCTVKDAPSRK
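Inhibition is measured as reduced NADH fluorescence generation from FDH coupling to formaldehyde release. Truncated KDM5BΔAP at 200 nM final acts on H3K4me3 peptide (12.5 µM in substrate mix) in pH 7.5 HEPES buffer with Tween-20, 30 min, room temperature.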
A number is an active result. This is one part of a sample in which hits are shown more often than they occur.

Screening COc1ccccc1CNC[C@H]1Cn2c(-c3cccc(Cl)c3)cnc2CO1 returned KDM5B inhibitor inactive.
Screening O=C(O)c1cc(-c2ccccn2)nc2ccc(F)cc12 returned KDM5B inhibitor inactive.
`Cc1ccc(CNC(=O)c2c(-c3ccc(F)cc3F)noc2C)o1` gave KDM5B inhibitor inactive.
`CC(C)c1nc2nccc(-c3cccs3)n2n1` gave KDM5B inhibitor 25.1µM.
For O=C(NCc1ccc(C(=O)N2CCCC2)cc1)C1CCCCC1 the results were KDM5B inhibitor inactive.
For O=C([C@H]1C[C@H](Oc2ccccc2)CN1C(=O)NC1CCCCC1)N1CCOCC1 the results were KDM5B inhibitor inactive.
`COc1ccc(-c2cc(N3CCC(NC(=O)c4ccccc4Cl)CC3)n[nH]2)cc1` gave KDM5B inhibitor inactive.
`Oc1ccccc1-c1nc2ccccc2s1` gave KDM5B inhibitor inactive.
CC(C)(CC(=O)O)CC(=O)N[C@H]1C[C@H]2C(=O)Nc3ccc(/C=C/c4ccccc4)cc3C(=O)N2C1 was read as KDM5B inhibitor 28µM.
`O=C1NCCCCCCN(C(=O)C2CC2)[C@H]2C[C@H](C(=O)N3CCc4ccccc4C3)C[C@@H]12` gave KDM5B inhibitor inactive.
`COCCNC(=O)c1ccc(CSc2nc3ccncc3n2Cc2ccccc2)cc1` gave KDM5B inhibitor inactive.
COCCOc1cc(-c2noc([C@@H]3CCCN3CC3CC3)n2)ccn1 was read as KDM5B inhibitor inactive.
O=C(NCCn1cnc2ccccc21)C1CC(=O)N(c2n[nH]c3ccccc23)C1 (centres undefined) was read as KDM5B inhibitor inactive.
For COc1ccc(C(=O)N2CCCC(c3nc(-c4cccnc4)no3)CCNC(=O)CC2)c(OC)c1 (centres undefined) the results were KDM5B inhibitor inactive.
`O=C(c1ccc(Cl)cc1)N1CC2(CCN(CC3CC3)C2)OCc2ccccc21` (centres undefined) gave KDM5B inhibitor inactive.
`O=C1CN(CC(=O)Nc2c(Cl)cccc2Cl)CCN1` gave KDM5B inhibitor inactive.
Screening CSc1ccc(NC(=O)N2CCc3nc4cc(-c5ccccc5)[nH]n4c(=O)c3C2)cc1 returned KDM5B inhibitor 25.1µM.
Screening COc1ccc(C(=O)NC[C@H]2O[C@@H](CC(=O)N3CCN(c4ccccn4)CC3)[C@H](O)[C@@H]2O)cc1 returned KDM5B inhibitor inactive.
For CN(CC(=O)NC(=O)NCc1cccs1)Cc1cccs1 the results were KDM5B inhibitor inactive.
For Cc1nnc(-c2cc(-c3cccc(OC(F)(F)F)c3)ccn2)n1CCN1CCOCC1 the results were KDM5B inhibitor inactive.
CC(=O)N1CCNc2cc(Nc3ccc(F)cc3)ncc2C1 was read as KDM5B inhibitor inactive.
`c1coc(CN2CC[C@H](c3nnc(-c4ccncc4)o3)C2)c1` gave KDM5B inhibitor inactive.
`CC(OC(=O)c1cc(=O)c2cc(Cl)ccc2o1)C(=O)N(C)c1ccccc1` (centres undefined) gave KDM5B inhibitor inactive.
O=C(CCC1CCCC1)N1CCCC(Cc2nc(C3CCOCC3)no2)C1 (centres undefined) was read as KDM5B inhibitor inactive.
Screening O=C(CCc1ncc(-c2ccc(F)cc2F)o1)Nc1ccncc1 returned KDM5B inhibitor inactive.
`CC(C)OCCCNc1nc2c([S+](=O)([O-])c3cccnc3)nnn2c2ccccc12` gave KDM5B inhibitor inactive.
Screening N#CC1CCN(C(=O)c2nc(-c3ccc(Cl)cc3Cl)c3ccccn23)CC1 returned KDM5B inhibitor 28µM.
Screening O=C(NC1CC1)c1nc(-c2cccnc2)c2ccccn12 returned KDM5B inhibitor 89µM.
CCCN(C)c1nccnc1OC1CCN(C(=O)Cc2ccccc2OC)C1 (centres undefined) was read as KDM5B inhibitor inactive.
For CSCC(=O)Nc1nn(-c2ccc(F)cc2)c2cccc(N3CCOCC3)c12 the results were KDM5B inhibitor 25µM.
COc1cccc(C(=O)N2CC(Oc3ccc(-c4nc(-c5ccccc5)no4)cc3)C2)c1 was read as KDM5B inhibitor inactive.
For O=C1Nc2ccc(-c3ccc(Cl)cc3)cc2C(=O)N2CCN(C(=O)NC3CCCCC3)C[C@H]12 the results were KDM5B inhibitor inactive.
For Cc1ccc(SCCNC(=S)Nc2ccc(Nc3ccccc3)cc2)cc1 the results were KDM5B inhibitor inactive.
For O=C(NCCc1noc(C2CCCO2)n1)c1cnc(-c2cccnc2)nc1 (centres undefined) the results were KDM5B inhibitor inactive.
For C#CCNC(=O)c1nc(-c2cccc(C(F)(F)F)c2)c2cnccn12 the results were KDM5B inhibitor 31.6µM.
Screening NC(=O)C1CCN([C@H]2[C@@H]3OC[C@@H](O3)[C@@H](NCc3ccc(OC(F)(F)F)cc3)[C@@H]2O)CC1 returned KDM5B inhibitor inactive.
For O=C(Nc1cc(F)ccc1F)N1CCCC(Cn2c(C3CC3)nc3cccnc32)C1 (centres undefined) the results were KDM5B inhibitor inactive.
For Cc1noc(-c2ccn3c(CNC(=O)CCC4CCCC4)nnc3c2)n1 the results were KDM5B inhibitor 22.4µM.
Cc1ccccc1NS(=O)(=O)c1ccc2c(c1)c(=O)n(CC(=O)N1CCCCCC1)c(=O)n2C was read as KDM5B inhibitor inactive.
For COCCCNC(=O)CSc1nc(-c2ccc(OC)cc2)[nH]c1-c1ccc(OC)cc1 the results were KDM5B inhibitor inactive.
For COc1ccc(N(Cc2cc3cc(OC)ccc3[nH]c2=O)C(=O)c2cccc(Cl)c2)cc1 the results were KDM5B inhibitor inactive.
For CCN(CC)S(=O)(=O)c1ccc(Oc2ccccc2)c(NC(=O)c2cnccn2)c1 the results were KDM5B inhibitor inactive.
Screening CO[C@H]1C(=O)N(C(C)C)[C@H]1C1CCN(C(=O)NC2CCCCC2)CC1 returned KDM5B inhibitor inactive.
`CN1CCCC2(CCN(c3ccc(C#N)cn3)C2)C1=O` (centres undefined) gave KDM5B inhibitor inactive.
Screening O=C(NCc1nnc2ccc(-c3ccccc3)nn12)c1ccncc1 returned KDM5B inhibitor 28.2µM.
`O=[S+]([O-])(c1cccc(C(F)(F)F)c1)N1CCC2(CCN(Cc3cccs3)c3ccccc3O2)CC1` gave KDM5B inhibitor 11µM.
For COCCOc1ccc2c(n1)CCN(C(=O)NCCC(C)C)C2 the results were KDM5B inhibitor inactive.
N#Cc1cccc(NC(=O)CCCCCCCC(=O)Nc2cccc(C#N)c2)c1 was read as KDM5B inhibitor inactive.
C=CCNC(=O)[C@@H]1Cc2cn(CC#CC)c3cccc(c23)[C@H](CC(C)C)N1 was read as KDM5B inhibitor inactive.
CC1CCN(S(=O)(=O)c2ccc(NC(=O)c3cc(=O)c4cc(Cl)ccc4o3)cc2)CC1 was read as KDM5B inhibitor inactive.
Screening COc1ccccc1C(C(=O)O)N1CCC(OCc2cccnc2)CC1 (centres undefined) returned KDM5B inhibitor inactive.
For CCOc1cc(=O)n2c(c1C(=O)Nc1cccc(F)c1C)CCCC2 the results were KDM5B inhibitor inactive.
`CCNC(=O)NC(=O)C(C)OC(=O)CSc1ccc(Br)cc1` (centres undefined) gave KDM5B inhibitor inactive.
`CCOc1ccccc1-c1nc(-c2nnn3c2COC(c2ccccc2Cl)C3)no1` (centres undefined) gave KDM5B inhibitor 28.2µM.
`O=C(Cc1c[nH]c2ncc(-c3ccsc3)cc12)N1CCOCC1` gave KDM5B inhibitor 31.6µM.
Screening O=C1CCC(C(=O)N(CC2CCN(Cc3ccccc3F)CC2)CC2CCCO2)=NN1 (centres undefined) returned KDM5B inhibitor inactive.
Screening O=C1CC(C(=O)Nc2ccc3c(c2)OCCO3)c2c(nc(N3CCc4ccccc4C3)[nH]c2=O)N1 (centres undefined) returned KDM5B inhibitor inactive.
`CCc1noc(-c2ccn3c(CNC(=O)Cc4ccc(F)cc4)nnc3c2)n1` gave KDM5B inhibitor inactive.

Screening results as filed in PubChem BioAssay.
